Bioassay records (PubChem BioAssay)
The list is not random: actives were taken first. Their share in the collection is about 6.2%.
HT1080NT lethal: kills 2HG-producing HT-1080-NT fibrosarcoma cells; Potency, µM (highest dose often 46.1 µM), usual class: cytotoxic; 360,000 compounds, 1.6% hits; HT-1080-NT fibrosarcoma viability, CellTiter-Glo ATP luminescence, 48 h; AID 686970;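 further: NT is the 2HG producing partner of a matched IDH1 knockdown line; nearly all actives have a fitted effect of over 55% in size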
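Viability by CellTiter-Glo luminescence after 48 h compound exposure at 37C of HT-1080-NT cells (750/well, RPMI, 5% FBS). % activity scaled between DMSO wells and medium-only wells, then curve-fitted and categorized by curve class.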
S2 tox: reduces viability in counter-screen for ATXN expression inhibitors | 400,000 compounds, 0.49% hits | Potency, µM (top dose mostly 56.7 µM), usual class: cytotoxic | S2 cells (HEK-293 line with an ATXN2-luciferase reporter) viability, CellTiter-Fluor protease fluorescence, 24 h; further: nearly all actives have a fitted effect of over 40% in size
KB-V1 cytotox: KB-V1 MDR subline cytotoxicity | KB-V1 MDR cells viability, CellTiter-Glo, 72 h | Potency, µM (doses to about 46.1 µM), most hits filed as cytotoxic | 400,000 compounds, 3.4% hits; further: nearly all actives have a fitted effect of over 60% in size
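Cytotoxicity via CellTiter-Glo luminescence after 72 h compound exposure at 37 degrees C. Cells: drug-selected KB-V1 line, DMEM phenol-red free plus 10% FBS. Compounds tested at multiple concentrations; normalized data fitted to concentration-effect curves.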
KB-3-1 cytotox: KB-3-1 parental cell cytotoxicity; Potency, µM (titrated, usually from 46.1 µM), hits mostly cytotoxic; 400,000 compounds, 1.4% hits; KB-3-1 viability, CellTiter-Glo ATP luminescence, 72 h; further: nearly all actives have a fitted effect of over 60% in size
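Multi-concentration cytotoxicity screen in KB-3-1 cells grown in DMEM lacking phenol red with 10% FBS. After 72 h at 37 °C with compound, ATP-dependent luminescence was recorded.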
ATXN2 expr inh: inhibitors of ATXN2 expression; HEK-293 ATXN2-luciferase reporter, luminescence, 24 h; Potency, µM (top dose mostly 57 µM), usual class: inhibitors; 360,000 compounds, 0.72% hits; AID 1745845; further: nearly all actives have a fitted effect of over 55% in size
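ATXN2-luciferase reporter cells (luciferase flanked by upstream and downstream ATXN2 gene portions) were treated 24 h at 37 °C with compounds at up to 57 uM. SteadyGlo luminescence gave expression; GF-AFC fluorescence gave viability.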
HT1080 IDH1KD tx: HT-1080 IDH1 knockdown cell toxicity (counter line); Potency, µM (series often up to 46.1 µM), usual class: cytotoxic; 360,000 compounds, 2% hits; HT-1080 IDH1 knockdown viability, ATP luminescence, 48 h
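Using the IDH1-knockdown HT-1080 line run in the same batch and compound series as the NT line, viability after 48 h at 37 °C was determined by CellTiter-Glo luminescence and expressed as % activity.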
A number is an active result; i = inactive; ? = inconclusive; nt = no result given; ! = not active in a repeat; [ ] = another dose, or the depositor's remark. The call rests on the fitted dose curve; in most records, active means well fitted curve in the direction sought with a large enough effect; inconclusive means small, poorly fitted or top-dose-only effect, or another doubt; inactive means no such curve, though single readings can be large; an effect the other way counts as inactive or inconclusive.

SMILES	HT1080NT lethal	S2 tox	KB-V1 cytotox	KB-3-1 cytotox	ATXN2 expr inh	HT1080 IDH1KD tx
COc1cc2c3nnc(-c4ccccc4)c-3cn(Cc3ccccc3F)c2cc1OC	?	nt	i	?	i[11.3 µM]	?
CCc1nc2c(OCc3cc(Cl)cc(Cl)c3)cccn2c1N(C=O)Cc1ccccc1	?	?	21µM	?	?	?
CCOC(=O)c1[nH]c2ccc(F)cc2c1NC(=O)C(C)N1CCc2cc(OC)c(OC)cc2C1 (centres undefined)	?	?	?	16µM	i	16µM
O=C(c1ccccn1)N(Cc1ccco1)C1(C(=O)NC2CCCCC2)CCCCC1	i	i	9.2µM	i	i	i
O=C(c1ccccc1)c1ccc(Cn2cc(-c3ccccc3)nn2)cc1	i	?	0.65µM!	?	i	i
N#Cc1cc2ccccc2nc1SCC(=O)Nc1ccc(S(=O)(=O)N2CCCC2)cc1	i	i	4.1µM	i	i	i
Clc1ccc(CN(CC2CCCO2)C(c2cccs2)c2nnnn2C2CCCC2)cc1 (centres undefined)	i	i	21µM	?	?	i
CC(C)C[C@H]1CNC(=S)N1C[C@H]1CCCN1C[C@H](Cc1ccc(O)cc1)N1C[C@H](Cc2ccc(O)cc2)N(CC2CCCCCC2)C1=S	11.6µM	12.6µM	?	?	17.8µM	13µM
O=C(/C=C/c1ccc(Cl)cc1)Nc1ccc(CN2CCOCC2)cc1	?	i	i	?	?	i
Cc1oc(-c2ccccc2F)nc1CN1CCC(C(=O)NCCc2ccccc2)CC1	nt	i	i	i	i	nt
COc1ccc(-c2csc3ncnc(N4CCN(c5ccccc5OC)CC4)c23)cc1	i	?	?	?	31.6µM	i
CC1=CC(=NOC(=O)c2cccc([N+](=O)[O-])c2)C=C(C)C1=O	?	?	i	i	i	?
COc1cc2c(cc1OC)C(c1cccs1)N(C(=O)C(C)C)CC2 (centres undefined)	i	nt	14.1µM	?	nt	i
CCCN1CNc2c(c(=O)[nH]c(=S)n2CCC(C)(C)C)C1	i	nt	nt	nt	nt	i
C=C1C(=O)O[C@@H]2[C@H]1CC[C@H](C)[C@]1(O)CCC(=O)[C@@]21C	?	?	i	?	i	?
OCCN(CC(O)Cn1ccc2ccccc21)CC(O)Cn1ccc2ccccc21 (centres undefined)	i	i	14.6µM	i	i	i
O=C(CN1Cc2ccccc2OC(c2ccsc2)C1)NCc1ccc2c(c1)OCO2 (centres undefined)	nt	i	nt	nt	nt	nt
O=C(/C=C/c1ccccc1)c1ccc2ccccc2c1	23.1µM	i	i	i	i	?
CCOC(=O)CC(NC(=O)CCc1c(C)nc2c(c(C)nn2-c2ccc(C)c(C)c2)c1C)c1ccc(C)cc1 (centres undefined)	nt	i	i	i	i	nt
COc1ccc(S(=O)(=O)N2CCCCC2)cc1NC(=O)CSc1ncnc2ccccc12	i	?	21µM	i	i	i
CCC(c1nnnn1Cc1ccco1)N(Cc1ccccc1OC)Cc1cc2cc(C)ccc2[nH]c1=O (centres undefined)	?	i	13µM	i	i	i[9.24 µM]
O=C(COC(=O)c1ccc(O)cc1)c1ccc2c(c1)OCCO2	i	i	i	i	i	i
O=C(Cc1ccc(Cl)cc1)Nc1nnc2n1CCS2	nt	i	i	i	i	nt
CC1CCN(CC2CCN(C(=O)Nc3ccc(Br)cc3F)CC2)CC1	nt	i	i	i	i	nt
COc1cc(-c2nnc(SCCOc3ccc(Cl)cc3C)o2)cc(OC)c1OC	nt	i	i	i	i	nt
Cn1c(N2CCN(C(=O)Nc3ccc(F)cc3)CC2)nc2ccccc21	i	i	18µM	i	i	i
O=c1c(Br)ccc(Br)cc1Br	3.7µM	7.5µM	i	6.5µM	6µM	5.2µM
COc1cc(OC)c2c(-c3cccc(-c4ccc(O)cc4)c3)cc(=O)oc2c1	?	i	?	16µM	?	?
